Laboratory results taken from the supplement of paper PMC3545927.
The list shows a part of the results. The true hit rate is not given.

Molecular target: furin, P09958
Test: furin cleavage Z-score vs untreated control; higher = more cleavage, active = 3.5 or more, inactive = 1 or less, 8 variable residues between constant flanks
Summary of the method: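 Peptides 8 residues long, fused to a cDNA oligonucleotide, were fixed to magnetic beads by the N-terminus and exposed to purified furin. The 0.01 ml reactions contained 50 mM HEPES pH 7.5 with CaCl2 and NaCl at 1:10 enzyme:substrate and ran 7.5, 15 or 30 min. For the cleavage Z-score, log counts of sequenced released DNA were compared with furin-free reactions, lowess-adjusted and scaled by median absolute deviation.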

Sequence of furin, P09958 (P09958 whole entry): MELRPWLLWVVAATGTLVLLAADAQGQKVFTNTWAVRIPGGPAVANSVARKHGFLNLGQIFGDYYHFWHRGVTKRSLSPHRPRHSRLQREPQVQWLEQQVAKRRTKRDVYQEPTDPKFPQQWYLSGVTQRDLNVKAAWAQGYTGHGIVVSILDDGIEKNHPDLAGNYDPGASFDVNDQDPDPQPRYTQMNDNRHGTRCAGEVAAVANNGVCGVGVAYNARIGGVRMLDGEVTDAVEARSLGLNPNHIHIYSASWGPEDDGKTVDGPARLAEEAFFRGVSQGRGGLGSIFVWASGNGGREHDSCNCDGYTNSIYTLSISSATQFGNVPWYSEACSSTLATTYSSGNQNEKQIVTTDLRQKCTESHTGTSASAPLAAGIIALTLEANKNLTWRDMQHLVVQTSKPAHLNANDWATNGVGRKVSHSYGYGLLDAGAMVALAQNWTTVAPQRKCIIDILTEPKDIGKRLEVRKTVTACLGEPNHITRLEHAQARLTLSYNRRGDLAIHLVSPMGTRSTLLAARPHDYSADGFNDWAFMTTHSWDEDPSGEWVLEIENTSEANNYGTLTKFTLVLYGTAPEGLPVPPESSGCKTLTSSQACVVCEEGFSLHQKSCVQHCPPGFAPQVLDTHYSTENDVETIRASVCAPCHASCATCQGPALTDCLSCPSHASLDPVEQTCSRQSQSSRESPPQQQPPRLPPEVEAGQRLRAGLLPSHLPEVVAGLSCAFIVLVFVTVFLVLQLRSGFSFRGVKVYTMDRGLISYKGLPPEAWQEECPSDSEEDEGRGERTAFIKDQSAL

Sequence | furin cleavage Z-score (7.5 min) | furin cleavage Z-score (15 min) | furin cleavage Z-score (30 min)
CAEPPVVHGCAGNASASA [HC1314] | 0.438 (inactive) | 1.71 | -0.723 (inactive)
CARDRRAAGSAGNASASA [FS-1946] | 6.35 (active) | 7.75 (active) | 5.91 (active)
CARHLRSAGSAGNASASA [FS-1896] | 1.18 | -0.11 (inactive) | 2.17
CARHRRATGAAGNASASA [FS-2944] | 6.7 (active) | 5.37 (active) | 4.1 (active)
CATTPCRGSWAGNASASA [HC70] | -0.828 (inactive) | -1.44 (inactive) | -0.599 (inactive)
CAEGERGFFYAGNASASA [EK6] | -2.12 (inactive) | -0.423 (inactive) | -2.28 (inactive)
CADGAGKRVYAGNASASA [HC1558] | 1.53 | 1.27 | 0.404 (inactive)
CASGHRTRRYAGNASASA [FS-192] | 7 (active) | 8.02 (active) | 8.16 (active)
CAEMSRTRRYAGNASASA [FS-1319] | 5.42 (active) | 8.78 (active) | 8.64 (active)
CATSQTLLFNAGNASASA [HC1062] | 0.00122 (inactive) | -0.692 (inactive) | -0.503 (inactive)
CARLKPTLHGAGNASASA [HC967] | -0.75 (inactive) | -0.713 (inactive) | 0.566 (inactive)
CAVRKRSPWLAGNASASA [FS-3142] | -1.29 (inactive) | 0.44 (inactive) | 1.17
CARLKRLFLAAGNASASA [FS-2991] | 0.382 (inactive) | -1.83 (inactive) | -1.56 (inactive)
CAVLKRDVDIAGNASASA [FS-1815] | 1.04 | -1.55 (inactive) | 0.353 (inactive)
CARLKRDLATAGNASASA [FS-2043] | 9.22 (active) | 11.3 (active) | 9.07 (active)
CARLKRDRSAAGNASASA [FS-2220] | 6.33 (active) | 8.55 (active) | 8.68 (active)
CAVRKRQVSLAGNASASA [FS-3141] | -1.04 (inactive) | -0.0874 (inactive) | 0.617 (inactive)
CARLKRDPGIAGNASASA [FS-2350] | 3.26 | 4.16 (active) | 3.42
CAVRKRDLQTAGNASASA [FS-3140] | 2.53 | 5.9 (active) | 5.02 (active)
CAKTPCSAHLAGNASASA [HC2474] | -0.289 (inactive) | -0.529 (inactive) | -1.11 (inactive)
CAMEWCSQHLAGNASASA [HC1708] | 0.411 (inactive) | 0.726 (inactive) | 0.812 (inactive)
CAEDVVCCSMAGNASASA [HC1368] | -0.171 (inactive) | 0.686 (inactive) | 0.101 (inactive)
CATTQCSGSWAGNASASA [HC1882] | -0.496 (inactive) | -1.36 (inactive) | -0.763 (inactive)

Sequence | furin cleavage Z-score (7.5 min) | furin cleavage Z-score (15 min) | furin cleavage Z-score (30 min)
CAFRVGLHEYAGNASASA [HC1234] | -0.864 (inactive) | -0.389 (inactive) | -0.313 (inactive)
CAEVPCHRPPAGNASASA [HC2419] | -0.0603 (inactive) | 1.24 | -0.795 (inactive)
CAEACSLTPPAGNASASA [HC1414] | 0.244 (inactive) | -0.208 (inactive) | -0.022 (inactive)
CARRRRQEEKAGNASASA [FS-2794] | -0.167 (inactive) | 1.69 | -1.54 (inactive)
CARRRRSMDPAGNASASA [FS-3067] | 8 (active) | 9.64 (active) | 7.14 (active)
CARRRRQLDPAGNASASA [FS-2598] | 8.96 (active) | 10.1 (active) | 7.56 (active)
CARRTRSRSPAGNASASA [FS-2521] | 2.04 | 2.53 | 4.49 (active)
CARRTRSFSWAGNASASA [FS-1790] | 0.729 (inactive) | 1.95 | 2.68
CARRTRFISLAGNASASA [FS-2601] | -0.682 (inactive) | 1.63 | 1.87
CARRRRELDPAGNASASA [FS-2076] | 11.6 (active) | 10.7 (active) | 8.52 (active)
CALAAGVGIYAGNASASA [HC1660] | 0.247 (inactive) | -0.366 (inactive) | 0.0629 (inactive)
CAVGWPAPQGAGNASASA [HC715] | 0.307 (inactive) | 1.62 | 0.189 (inactive)
CAECPCHRPSAGNASASA [HC2340] | 0.0178 (inactive) | -0.268 (inactive) | -1.23 (inactive)
CARRTRDLDPAGNASASA [FS-2520] | 8.58 (active) | 8.71 (active) | 7.24 (active)
CARATRFWDPAGNASASA [FS-2650] | -0.242 (inactive) | -0.738 (inactive) | 0.257 (inactive)
CARRRRELEPAGNASASA [FS-1867] | 10.9 (active) | 11 (active) | 7.47 (active)
CATVDFSLDPAGNASASA [HC891] | -0.614 (inactive) | -1.09 (inactive) | -1.01 (inactive)
CAPSWGPTDPAGNASASA [HC213] | -0.72 (inactive) | -1.18 (inactive) | 1.35
CAWGNRFKKLAGNASASA [FS-315] | -1.19 (inactive) | 0.33 (inactive) | -1.11 (inactive)
CAWGSRFKKLAGNASASA [FS-317] | 0.17 (inactive) | -0.284 (inactive) | 0.58 (inactive)
CAWGPRFKRLAGNASASA [FS-209] | 6.86 (active) | 8.43 (active) | 8.5 (active)
CALGPRFKRLAGNASASA [FS-269] | 9.05 (active) | 10.1 (active) | 9.85 (active)
